The text below walks through data of PubChem BioAssay AID1979 (Broad Institute, 2009).

Structures are written as SMILES. About 1,700 (0.57%) of roughly 300,000 compounds were called active. Roughly 2% stayed inconclusive and do not appear here. For the sample, actives were picked, then their nearest neighbours and some compounds at random. A number with no mark means an inactive call.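 How the source made its calls: active means growth inhibition above about 58% in most replicates (limit read from the data, passing the limit was not always enough); inconclusive means exactly half the replicates above a set limit; inactive means most replicates below a set limit.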

A short description of the test: Candida growth reduction under fluconazole – CaCi-2 strain, Alamar Blue fluorescence, primary screen (AID 1979).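 Further: all wells also contain fluconazole at 8 µg/ml as a sub-toxic cotreatment; 0% = median of DMSO wells and 100% = median of geldanamycin control wells.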 The conditions noted are these: C. albicans CaCi-2 (fluconazole-resistant clinical isolate) + fluconazole, 48 h, active compounds read high, concentration not given here.
For `CCC(C)N(C(=O)COC(=O)c1nc(Cl)ccc1Cl)C1CCS(=O)(=O)C1` (stereo unspecified), the growth inhibition is -0.955%.
For the compound `O=c1c2ccccc2ncn1CCCCOc1ccccc1F`, the growth inhibition was 0.805%.
As for `O=C(Nc1cccc2c1CCCC2)c1ccc(F)cc1`, the figure is -3.5%; as for `CCN1C(=O)[C@H]2[C@@H](c3ccc(C)cc3)N3C(=O)N(c4cccc(Br)c4)C(=O)[C@@]3(CC)[C@H]2C1=O`, -1.61%.
Turning to `Cc1cccc(COc2ccccc2/C=N/Nc2ccc([N+](=O)[O-])cc2)c1`, the growth inhibition was 91.8% (active).
As for `Cc1c(Cl)c([N+](=O)[O-])nn1CCCC(=O)Nc1cc(Cl)ccc1Cl`, the figure is 0.816%; as for `O=C(Nc1ccccc1Cl)Nn1cnnc1`, 16.1%; as for `Cc1ccc(C)c(N2CCN(C(=O)Cn3ncn4cccc4c3=O)CC2)c1`, -9.35%.
For the compound `CCc1nnc(SCc2cccc(F)c2)nc1CC`, the growth inhibition is -15.9%.
Under `C#CCOCCOCCOCCNc1nc(N2CCN(C(=O)C([C@@H](C)CC)n3cc(C(N)COC(=O)C(F)(F)F)nn3)CC2)nc(N2CCN(C(=O)[C@H](CCCCN)n3cc(C(N)CC(C)C)nn3)CC2)n1` (stereo partly specified) stands 4.02%; under `C=CCOc1ccc(/C=C/C(=O)OC(C)C(=O)Nc2ccc(NC(C)=O)cc2)cc1` (stereo unspecified), -2.89%.
Turning to `O=C(O)CN1CCN(C(c2ccccc2)c2ccccc2)CC1`, the growth inhibition is -6.25%.
In the case of `Cc1ccc(SCc2c(C(=O)N/N=C/c3cccnc3)nnn2-c2nonc2N)cc1`, the growth inhibition is 19.8%.
Take `Cc1cccc(NC(=O)CN2C(=O)c3ccccc3C2=O)c1C`: the growth inhibition was -5.98%.
In the case of `Cc1nc2c(c(C)nn2-c2ccccc2)c(C)c1C`, the growth inhibition is 1.68%.
As for `C[C@@H]1C[C@@H]2O[C@H]2/C=C\C=C\C(=O)Cc2c(Cl)c(O)cc(O)c2C(=O)O1`, the figure is 84.1% (active); as for `Cc1ccc(S(=O)(=O)N2CCC(C(=O)OCC(=O)N(C)c3ccccc3)CC2)cc1C`, 5.01%.
On to `CC1CCCCN1S(=O)(=O)c1ccc(C(=O)Nc2nnc(-c3cccs3)o2)cc1` (stereo unspecified), for which the growth inhibition was 95.4% (active).
On to `COc1ccc(/C=N/NC(=O)c2cc(-c3cccc(C)c3)nc3ccccc23)cc1O`, for which the growth inhibition was 34.6%.
Under `COc1ccc(N(C(=O)CNC(=O)c2ccco2)C(C(=O)NCC2CCCO2)c2ccccc2)cc1Cl` (stereo unspecified) stands 7.7%.
Under `CCOC(=O)c1[nH]ncc1CN1CCCC(C(=O)c2ccc(OC)cc2C)C1` (stereo unspecified) stands -8.68%; under `Cc1c(CCOC(=O)CC23CC4CC(CC(C)(C4)C2)C3)sc[n+]1Cc1ccc([N+](=O)[O-])cc1`, 93% (active).
Regarding `Cc1ccc(Nc2nc(CSc3nnc(-c4ccncc4)n3-c3ccccc3C)cs2)cc1`, the growth inhibition is 113% (active).
As to `CN(CC(=O)Nc1cccc(F)c1)C(=O)C1CC(=O)N(CCc2ccccc2)C1` (stereo unspecified), the growth inhibition is -9.09%.
Under `Cc1c(C(=O)Nc2ccccn2)oc2ccc(Br)cc12` stands 27.1%.
On to `Nc1cc(N)nc(SCc2ccc(Cl)cc2)n1`, for which the growth inhibition is 12.7%.
Turning to `CC1CN(C(=O)COC(=O)c2cccc(NS(=O)(=O)c3ccccc3)c2)CC(C)O1` (stereo unspecified), the growth inhibition is 5.4%.
Take `O=C(N/N=C/c1sc(N2CCCCC2)nc1-c1cccs1)c1cccnc1`: the growth inhibition is 94.5% (active).
As for `COc1cccc(/C=N/Nc2ncc(C(F)(F)F)cc2Cl)c1O`, the figure is 3.96%; as for `O=C(CCCO)N/N=C/c1cc(Br)ccc1O`, -31.2%.
Under `COc1ccc2nc(N3CCN(C(=O)c4ccc([N+](=O)[O-])o4)CC3)sc2c1` stands 13.6%; under `COc1ccc(C2=NN(c3nc4ccccc4s3)C(=O)C2)cc1`, 94.5% (active); under `Cc1cc(C(=O)NNC(=S)Nc2ccccc2C)cs1`, 1.21%.
`O=C(COC(=O)c1ncc(Cl)c(Cl)c1Cl)NC1CCS(=O)(=O)C1` (stereo unspecified): the growth inhibition was -0.837%.
As for `COc1ccc(C(=O)OCC(=O)Nc2ccc3[nH]c(=O)[nH]c3c2)c(OC)c1OC`, the growth inhibition was -6.2%.
Under `O=C1CCCCC1Sc1ccc(Cl)cc1[N+](=O)[O-]` (stereo unspecified) stands -3.28%; under `Nc1c(C(=O)Nc2ccc3c(c2)OCCO3)nnn1Cc1ccccc1`, 9.7%.
With `CCN(CC(=O)Nc1cc(Cl)ccc1C)C(=O)CSCc1ccc(C)cc1`, the growth inhibition was -5.77%.
As for `COc1ccc(NC(=O)CSc2nc(C)cs2)cc1`, the figure is 106% (active); as for `Cc1ccc(CCN2CC(C(=O)NCCc3ccccc3)CC2=O)cc1` (stereo unspecified), -6.78%; as for `COc1ccc(N(C(=O)c2ccc(C)cc2)S(=O)(=O)c2cccs2)cc1`, 4.35%.
As for `CC(C)CN(C(=O)c1ccc2c(c1)OCO2)C1CCS(=O)(=O)C1` (stereo unspecified), the figure is 3.11%.
`Cc1ccc(NNC(=O)c2c(F)cccc2Cl)cc1Cl`: the growth inhibition was 3.83%.
Turning to `C=CCn1c(CC(=O)Nc2cccc(OC)c2)nnc1SCC(=O)NC1CCCCC1`, the growth inhibition was 4.51%.
Under `O=C(Nc1ccc(Br)cn1)c1ccc([N+](=O)[O-])o1` stands 18.1%; under `CCOc1ccc(NC(=O)c2ccc(NC(=O)CN3C(=O)C(=O)N(CC(C)C)C3=O)cc2)cc1`, -2.68%.
